Experimental data: PubChem BioAssay AID651903 (Broad Institute, 2012)
Out of some 22,000 compounds screened, about 1,100 (5%) were called active. The sample holds actives, similar compounds and a random draw of the others, so the mix is not that of the screen. Cut-off read from the data, not from the text of the source: active = activity score above about 55%; inconclusive = no clear call, values can overlap the other calls; inactive = below that.

Assay: T. cruzi growth inside host cells – cell-based, plate reader, single point, set 2, primary screen (AID 651903);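 note: parasites and compound incubated about four days before reading; 0% = median of neutral control wells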
Conditions: intracellular Trypanosoma cruzi in host cells, at 5.01 µM, hits give high values

SMILES	activity score (inhibition)
Cc1noc(C)c1NC(=O)Nc1ccc2c(c1)CC(=O)N([C@@H](C)CO)C[C@H](C)[C@@H](CN(C)CC1CCCCC1)O2	4.18% (inactive)
Cc1noc(C)c1NC(=O)Nc1ccc2c(c1)CC(=O)N([C@@H](C)CO)C[C@@H](C)[C@@H](CN(C)Cc1ccc(Cl)c(Cl)c1)O2	0.719% (inactive)
C[C@@H]1CN([C@@H](C)CO)C(=O)c2cccc(NC(=O)Nc3ccc(F)cc3)c2O[C@@H]1CN(C)C(=O)Nc1ccccc1	-2.37% (inactive)
C[C@H]1CN([C@@H](C)CO)C(=O)Cc2cc(NC(=O)Cc3ccccc3)ccc2O[C@@H]1CN(C)Cc1ccc(Cl)c(Cl)c1	41.9% (inactive)
C[C@H]1CN([C@@H](C)CO)C(=O)Cc2cc(NC(=O)Cc3cn(C)c4ccccc34)ccc2O[C@@H]1CN(C)Cc1ccccc1	57.4% (active)
C[C@H]1CN([C@@H](C)CO)C(=O)Cc2cc(NC(=O)Nc3ccc4c(c3)OCO4)ccc2O[C@H]1CN(C)Cc1ccc(C(=O)Nc2ccccc2N)cc1	62.8% (active)
C[C@H]1CN([C@@H](C)CO)C(=O)Cc2cc(NS(=O)(=O)c3ccccc3)ccc2O[C@H]1CN(C)Cc1ccc(C(=O)Nc2ccccc2N)cc1	69.5% (active)
CCCC(O)C#Cc1cnc2c(c1)C(=O)N([C@H](C)CO)C[C@H](C)[C@H](CN(C)Cc1ccc(F)cc1)O2 (stereo partly drawn)	18.5% (inactive)
C[C@@H]1CN([C@@H](C)CO)C(=O)CCCn2cc(nn2)CO[C@@H]1CN(C)Cc1cccc(O)c1	-17.1% (inactive)
Cc1ccc(CN(C)C[C@@H]2OCc3cnnn3CCCC(=O)N([C@@H](C)CO)C[C@H]2C)cc1	-0.307% (inactive)
C[C@H]1CN([C@@H](C)CO)C(=O)Cc2cc(NS(=O)(=O)c3ccc(Cl)cc3)ccc2O[C@@H]1CN(C)S(=O)(=O)c1ccccc1	9.06% (inactive)
C[C@@H]1CN([C@H](C)CO)C(=O)Cc2cc(NC(=O)Nc3ccc4c(c3)OCO4)ccc2O[C@H]1CN(C)Cc1ccc(C(F)(F)F)cc1	64.6% (active)
C[C@@H]1CN([C@H](C)CO)C(=O)Cc2cc(NC(=O)c3ccncc3)ccc2O[C@H]1CN(C)Cc1ccc(-c2ccccc2)cc1	57.2% (active)
Cc1ccc(S(=O)(=O)N(C)C[C@H]2Oc3c(NS(=O)(=O)c4cn(C)cn4)cccc3C(=O)N([C@@H](C)CO)C[C@H]2C)cc1	-10.8% (inactive)
C[C@@H]1CN([C@@H](C)CO)C(=O)c2cccc(NC(=O)c3ccc(-c4nccs4)cc3)c2O[C@@H]1CN(C)Cc1ccncc1	20.7% (inactive)
C[C@H]1CN([C@@H](C)CO)C(=O)c2cccc(NC(=O)CCCCCC(=O)Nc3ccccc3N)c2O[C@@H]1CN(C)CC1CCCCC1	81.9% (active)
C[C@@H]1CN([C@@H](C)CO)C(=O)c2cccc(NC(=O)c3nc4ccccc4s3)c2O[C@H]1CN(C)S(=O)(=O)c1cccs1	28.4% (inactive)
C[C@H]1CN([C@@H](C)CO)C(=O)c2cccc(NC(=O)c3ccc(-c4nccs4)cc3)c2O[C@@H]1CN(C)C(=O)Nc1ccc(C(F)(F)F)cc1	-8.3% (inactive)
Cc1noc(C)c1NC(=O)Nc1ccc2c(c1)C(=O)N([C@H](C)CO)C[C@H](C)[C@@H](CN(C)C(=O)Nc1ccccc1)O2	-16.8% (inactive)

SMILES	activity score (inhibition)
C[C@H](CO)N1C[C@H](C)[C@@H](CN(C)Cc2ccccc2)Oc2c(NC(=O)CCCCCC(=O)Nc3ccccc3N)cccc2C1=O	75.8% (active)
C[C@H](CO)N1C[C@H](C)[C@H](CN(C)Cc2ccc3c(c2)OCO3)Oc2c(NS(=O)(=O)c3ccccc3)cccc2C1=O	4.5% (inactive)
C[C@H](CO)N1C[C@H](C)[C@H](CN(C)C(=O)Nc2cccc3ccccc23)Oc2ncc(C#Cc3ccccc3)cc2C1=O	67.5% (active)
C[C@H]1CN([C@@H](C)CO)C(=O)c2cc(NC(=O)Nc3ccc4c(c3)OCO4)ccc2O[C@@H]1CN(C)CC1CCCCC1	8.83% (inactive)
Cc1ccc(S(=O)(=O)Nc2ccc3c(c2)CC(=O)N([C@@H](C)CO)C[C@@H](C)[C@@H](CN(C)S(=O)(=O)c2ccccc2)O3)cc1	52% (inactive)
C[C@@H]1CN([C@@H](C)CO)C(=O)c2cccc(NC(=O)c3ccc(-c4nccs4)cc3)c2O[C@@H]1CN(C)S(=O)(=O)c1ccccc1	24.8% (inactive)
COc1ccc(CN(C)C[C@@H]2Oc3ccc(NS(=O)(=O)c4cn(C)cn4)cc3C(=O)N([C@@H](C)CO)C[C@H]2C)cc1	-24.5% (inactive)
C[C@@H]1CN([C@H](C)CO)C(=O)c2cc(NS(=O)(=O)c3cn(C)cn3)ccc2O[C@@H]1CN(C)Cc1ccc(C(=O)Nc2ccccc2N)cc1	3.44% (inactive)
C[C@@H]1CN([C@H](C)CO)C(=O)Cc2cc(NC(=O)Nc3ccc4c(c3)OCO4)ccc2O[C@H]1CN(C)Cc1ccc(C(=O)O)cc1	-10.7% (inactive)
C[C@H]1CN([C@@H](C)CO)C(=O)c2cccc(NC(=O)Nc3ccc(C(F)(F)F)cc3)c2O[C@H]1CN(C)S(=O)(=O)c1ccccc1	11.5% (inactive)
C[C@H]1CN([C@@H](C)CO)C(=O)Cc2cc(NS(C)(=O)=O)ccc2O[C@@H]1CN(C)S(=O)(=O)c1ccc(Cl)cc1	2.12% (inactive)
C[C@@H]1CN([C@@H](C)CO)C(=O)c2cc(NC(=O)c3ccncc3)ccc2O[C@H]1CN(C)Cc1ccc(C(=O)O)cc1	-2.84% (inactive)
Cc1cc(C(=O)Nc2cccc3c2O[C@@H](CN(C)S(=O)(=O)c2ccc(F)cc2)[C@@H](C)CN([C@H](C)CO)C3=O)n(C)n1	32.3% (inactive)
C[C@H](CO)N1C[C@H](C)[C@@H](CN(C)Cc2ccc(C(F)(F)F)cc2)Oc2ccc(NC(=O)CCC(F)(F)F)cc2C1=O	7.64% (inactive)
CC(C)NC(=O)N(C)C[C@H]1Oc2ccc(NS(C)(=O)=O)cc2CC(=O)N([C@@H](C)CO)C[C@H]1C	-20.6% (inactive)
C[C@H](CO)N1C[C@H](C)[C@H](CN(C)C(=O)NC2CCCC2)Oc2ncc(-c3ccc(F)cc3)cc2C1=O	6.58% (inactive)
C[C@@H]1CN([C@@H](C)CO)C(=O)Cc2cc(NC(=O)C3CCCCC3)ccc2O[C@@H]1CN(C)CC1CCCCC1	-4.58% (inactive)
COc1ccc(S(=O)(=O)N(C)C[C@@H]2Oc3ccc(NS(=O)(=O)c4cn(C)cn4)cc3C(=O)N([C@@H](C)CO)C[C@@H]2C)cc1	-13% (inactive)
